GLP1R inv ag – GLP-1 receptor (human) inverse agonism. 410,000 tested, 1.6% active. P43220. HEK293 GLP-1R CRE-luciferase, luminescence, 24 h; GLP-1R form is constitutively active. Potency, µM (top dose mostly 38.3 µM), for the others: at the highest dose activity change, negative = inhibition, hits mostly inhibitors; further: on the % scale 0 is the no-effect control and ±100 the full control effect; nearly all actives have a fitted effect of over 55% in size
Target sequence (P43220 whole entry, looked up): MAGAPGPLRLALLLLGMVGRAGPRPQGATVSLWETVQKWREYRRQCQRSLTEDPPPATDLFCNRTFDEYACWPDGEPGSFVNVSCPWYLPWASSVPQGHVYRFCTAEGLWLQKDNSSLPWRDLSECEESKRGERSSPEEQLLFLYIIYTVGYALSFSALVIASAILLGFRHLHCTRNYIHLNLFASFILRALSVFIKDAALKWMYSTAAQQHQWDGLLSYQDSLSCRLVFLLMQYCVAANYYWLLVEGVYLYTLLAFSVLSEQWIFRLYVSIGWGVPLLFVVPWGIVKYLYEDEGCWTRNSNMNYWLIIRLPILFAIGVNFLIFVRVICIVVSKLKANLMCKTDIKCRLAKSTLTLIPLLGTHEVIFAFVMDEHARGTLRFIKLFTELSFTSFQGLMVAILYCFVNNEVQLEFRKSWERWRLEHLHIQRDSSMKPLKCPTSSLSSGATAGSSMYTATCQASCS
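GLP-1R inverse agonism mode: basal reporter luminescence in engineered HEK293 cells measured after one day of compound exposure at 37 deg C, with a 12 min room-temperature detection step.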
HEK293 tox – cytotoxicity in counter-screen for GLP-1R inverse agonists. HEK293 cAMP-luciferase reporter cells, luminescence, 24 h. Potency, µM (highest dose often 38.3 µM), for the others: top-dose activity change, negative = inhibition, usual class: inhibitors. 410,000 tested, 0.13% active;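 further: loss of luciferase light is scored as toxicity; on the % scale 0 is the no-effect control and ±100 the full control effect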
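Step one: seed cells (200 cells/uL, DMEM with 10% Nu serum, 1% pen-strep). Step two: 12-hour incubation at 37 deg C. Step three: pin 23 nL compound, incubate 24 hr. Step four: add luciferase reagent, read luminescence 12 min later.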
GLP-1R agonist – agonists of human GLP-1 receptor; 380,000 tested, 0.007% active; P43220; HEK293 GLP-1R CRE-luciferase, luminescence, 4-6 h; cells express a hypersensitive GLP-1R form; Potency, µM (top dose mostly 45.6 µM), for inactives: at the top dose activation, actives largely listed as activators; further: % of control where 0% means no effect
PTHR1 ag – activates the human parathyroid hormone receptor PTHR1; HEK293 GP2 PTHR1 cells, GloSensor cAMP luminescence, 1 h; Potency, µM (titrated, usually from 115 µM), without a hit: at the highest dose activation, hits mostly activators; 410,000 tested, 0.075% active; AID 743266; further: nearly all actives have a fitted effect of over 55% in size
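HEK-293-derived GP2 cells expressing PTHR1 and a GloSensor cAMP reporter, 3,000/well, plated overnight, given luciferin plus IBMX (each 0.5 mM as added) for 1 h at 37 °C, then compound for 1 h at 37 °C. Luminescence was read after 15 min at room temperature.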
Active calls of the source: *; i = inactive; ? = inconclusive; · = not tested or not shown; [ ] = remark or other dose. The list is not random: actives were taken first. Their share in the collection is about 1.7%. The call rests on the fitted dose curve; in most records, active means well fitted curve in the direction sought with a large enough effect; inconclusive means small, poorly fitted or top-dose-only effect, or another doubt; inactive means no such curve, though single readings can be large; an effect the other way counts as inactive or inconclusive. Potency means the concentration at half of the fitted maximal effect.

SMILES | GLP1R inv ag | HEK293 tox | GLP-1R agonist | PTHR1 ag
Cn1cnnc1Sc1ccc(C(F)(F)F)cc1[N+](=O)[O-] | 6.3µM* | 1% | 1% | i
COc1ccc(C2C(C#N)=C(N)N(N(C)C)C3=C2C(=O)CC(C)(C)C3)cc1OC (centres undefined) | 23% | 0% | 8% | i
Cc1oc2ncn(CC(C)C)c(=O)c2c1C(=O)NC(C)c1ccccc1 (centres undefined) | ? | -30% | · | -16%
Cc1ccc(Cl)cc1-n1ncc2c(NCCC3=CCCCC3)ncnc21 | 8.9µM* | -8% | · | -23%
CCOC(=O)N1CCC(NC(=O)c2ccc3c(c2)N(Cc2ccccc2)CCS3)CC1 | ? | -12% | 7% | -21%
Cc1ccccc1-n1nnnc1SCC(=O)Nc1ccc(S(=O)(=O)N2CCCC2)cc1 | 11µM* | -13% | 3% | -19%[57.5 µM]
CCOc1ccccc1CNC(=O)c1oc2c(c1C)-c1nn(Cc3cccc(Cl)c3)cc1CC2 | ? | -5% | · | i
O=C(Cn1cnc([N+](=O)[O-])c1)Nc1cc(Oc2ccc(Cl)cc2Cl)cc([N+](=O)[O-])c1 | 5.6µM* | ? | -50% | -17%[57.5 µM]
CCOC(=O)c1c(NC(=O)c2nc(S(C)(=O)=O)ncc2Cl)sc(C(C)=O)c1C | -27% | -21% | · | 0%
Cc1ccc(C)c(NC(=O)CCN2CCc3ccccc3C2)c1 | 11µM* | 3% | 6% | i
CC(C)(C)c1ccc(C(=O)CCCN2CCC(OC(c3ccccc3)c3ccccc3)CC2)cc1 | · | · | 8% | ·
CO[C@@H]1[C@@H]([C@H](C)[C@@H]2O[C@@]3(CC[C@@](C)([C@H]4CC[C@@](C)([C@H]5O[C@H]([C@H]6O[C@](C)(O)[C@H](C)C[C@@H]6C)C[C@H]5O[C@H]5C[C@@H](OC)[C@H](OC)[C@@H](C)O5)O4)O3)C[C@@H](O)[C@@H]2C)O[C@@](O)(CC(=O)O)[C@H](C)[C@H]1OC | · | · | -4% | ·
COc1ccccc1C1CC(c2c(-c3ccccc3)c3cc(Cl)ccc3[nH]c2=O)=NN1S(C)(=O)=O (centres undefined) | 10µM* | -23% | -6% | -11%[57.5 µM]
CCOC(=O)c1ccccc1NC(=O)CCc1nc(-c2ccc(C)cc2)no1 | 12% | 1% | · | i
Clc1ccc2c(c1)C(C1=NCCN1)c1ccccc1CS2 (centres undefined) | 3.2µM* | ? | -4% | -9%
COc1ccc(CN2CCC(CO)(Cc3ccccc3C(F)(F)F)CC2)c(F)c1 | 8.9µM* | ? | -2% | -79%
CCCc1cc(=O)[nH]c2nnc(SCC)n12 | -7% | 2% | · | 14%
Cc1cccc(-c2nc(S(=O)(=O)c3ccccc3)c(N3CCN(c4ccccc4)CC3)o2)c1 | 9% | 1% | · | 2%
C=CCN(C(=O)c1cccc(S(=O)(=O)N2CCN(C)CC2)c1)c1nc(-c2ccccc2)cs1 | 11µM* | -3% | 3% | -29%
CN(Cc1ccccc1)c1ccc(-c2nc(-c3ccco3)no2)cc1[N+](=O)[O-] | 18% | 5% | · | -7%
Cc1cc(O)c2c(C)c(CC(=O)N3CCN(C(=O)C4COc5ccccc5O4)CC3)c(=O)oc2c1 (centres undefined) | 6.3µM* | 12% | 0% | -43%
CCOc1ccc(N(CC)C(=O)Cn2cnc3sc(C)c(S(=O)(=O)N4CCN(c5ncccn5)CC4)c3c2=O)cc1 | 9% | -3% | -1% | i
CCCOc1ccc(-c2nc(N3CCN(CC)CC3)c3ccccc3n2)cc1 | 7.9µM* | -28% | 13% | -18%
Cc1ccc([C@@H]2CC=C(C(=O)O)[C@H](c3ccc(Cl)cc3)N2S(=O)(=O)c2ccc(C)cc2)cc1 | ? | -13% | -5% | -86%
Cc1ncsc1CCSc1nc2ccccc2c(=O)n1C | 0% | 8% | 11µM* | -21%[57.5 µM]
Cc1cccc(NC(=O)C2CCCN2S(=O)(=O)c2ccc3nc(-c4ccccc4)[nH]c3c2)c1 (centres undefined) | ? | -20% | · | -41%
C=CCn1c(SCC(=O)Nc2c(C)n(C)n(-c3ccccc3)c2=O)nc2sc(C)c(C)c2c1=O | 4% | -3% | 10% | i
CNC(=S)N(Cc1ccc(OC)cc1)C1CC(=O)N(c2ccc(Cl)cc2)C1=O (centres undefined) | 11µM* | -16% | -2% | -40%

High-throughput results from PubChem.
